# HCMV antiviral: inhibitors of human cytomegalovirus | HFF cells, HCMV-luciferase reporter, 72 h; stronger effect = lower value | activity change, negative = inhibition, % at 57.5 µM | 410,000 tested, 4.5% active; in the data active = activity change below about -60%; inconclusive = no clear call, values can overlap the other calls; inactive = above about -39%
#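 Luciferase read-out from HCMV-luciferase-infected HFFs (MOI 1 PFU/cell) 72 h post infection at 37C; compounds added after 16 h cell attachment; activity normalized between buffer-only basal and Salinomycin (10uM) inhibitor controls.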
# Pf growth 96h: inhibits malaria parasite growth, 96 h | P. falciparum luciferase reporter growth, 96 h | Potency, µM (doses to about 28.7 µM), hits mostly inhibitors | 320,000 tested, 6.9% active | AID 504834
#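 P. falciparum expressing integrated firefly luciferase grown in erythrocytes (2% hematocrit, 0.05% parasitemia final) with compounds for 96 hours at 37 C, 5% CO2. Growth inhibition read as loss of luminescence after adding luciferase detection reagent.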
# Cycloheximide cs: counter-screen hit for Shiga toxin inhibitors, cycloheximide | cell reporter, cycloheximide protein synthesis inhibition counterscreen | max response, % | AID 2314 | 300,000 tested, 12% active; in the data active = max response mostly above about 13%, no sharp cut-off; inactive = mostly below about 14%; also: read at 38.3 µM for the half of the compounds with a filed dose
# Pf growth 48h: inhibits P. falciparum growth in the first generation, 48 h; P. falciparum luciferase growth in erythrocytes, 48 h; Potency, µM (top dose mostly 28.7 µM), hits mostly inhibitors; 310,000 tested, 5.9% active; AID 504832
#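 Luciferase-expressing P. falciparum in infected erythrocytes (2% hematocrit, 0.1% parasitemia final) in RPMI 1640/0.5% Albumax were exposed to compound for 48 hours at 37 C, 5% CO2; growth read as luminescence.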
# HCV inhibitor: HCV inhibition. Huh7.5.1 HCVcc-Cre infection, luciferase reporter, 44 h. Potency, µM (doses to about 41.8 µM), most hits filed as inhibitors. 340,000 tested, 3.4% active. AID 651820
#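 Compounds are dispensed onto cells plated 4 h earlier at 1,000 per well, with HCVcc-Cre virus (about 0.5 moi) added next. Following 44 h of culture, luminescent signal is measured for 15 sec after 15 min with substrate at room temperature.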
# Shiga inhibitor: blocks Shiga toxin action in Vero cells; Vero cells, Shiga toxin protein synthesis inhibition reporter; AID 2315; 290,000 tested, 9.2% active; inhibition, % at 38.7 µM; in the data active = inhibition mostly above about 28%, no sharp cut-off; inactive = mostly below about 43%
# Numbers stand for hits; – = inactive; ? = inconclusive; · = no result given; + = active, no number; [ ] = another dose, or the depositor's remark. The list is not random: actives were taken first. Their share in the collection is about 21%. Unless noted, calls follow the shape of the dose curve; as a rule, active = well fitted inhibition curve with a large enough effect; inconclusive = small, poorly fitted or top-dose-only effect, or another doubt; inactive = no such curve, though single readings can be large or run the other way.
SMILES,HCMV antiviral,Pf growth 96h,Cycloheximide cs,Pf growth 48h,HCV inhibitor,Shiga inhibitor
COc1ccccc1CC(=O)Nc1ccc2nc(N3CCC(C)CC3)cc(C)c2c1,–,·,·,·,·,·
Cc1c(C(=O)Nn2cnnc2)oc2ccccc12,–,?,–,–,–,–
Cc1cc(C)cc(NC(=O)Cn2c(=O)oc3cc(S(=O)(=O)N4CCC(C)CC4)ccc32)c1,-68,12µM,–,·,–,–
CN(c1ccccc1)S(=O)(=O)c1cccc(NC(=O)COC(=O)C2CCCCC2)c1,–,–,–,–,–,–
COc1ccc(OC)c(Nc2cc(C(=O)NCCCN3CCOCC3)c3ccccc3n2)c1,–,·,–,?,?,–
C=C(C)COc1ccc(-c2ncnc(C(F)(F)F)c2-c2ccccc2)c(O)c1,·,1.7µM,–,1.7µM,?,–
O=C(CCn1cccn1)Nc1ccc(Br)cc1F,–,·,·,·,·,·
CCOc1ccccc1/C=C/c1onc(C)c1S(=O)(=O)N1CCC(C(=O)NC)CC1,–,–,–,?,–,–
CCS(=O)(=O)N1CC(=O)N(c2ccc(Cl)cc2C)C(C)(C(=O)NC2CCCCCC2)C1 (centres undefined),–,·,·,·,·,·
COC(c1ccccc1)c1nnc(CCC(=O)NC2CCCCC2)o1 (centres undefined),–,–,17.3,–,–,–
CC1(C)C=Cc2cc(-c3coc4cc(O)cc(O)c4c3=O)cc(O)c2O1,-61,·,·,·,11µM,·
O=C(NC1CCCCC1)C(c1ccc(Cl)cc1)N(C(=O)c1ccccn1)c1cccnc1 (centres undefined),·,–,–,–,·,–
O=C1C(Cc2ccccc2)SC(=Nc2ccccc2)N1c1ccccc1 (centres undefined),–,–,–,13µM,–,–
O=C(Cc1ccc(-c2ccccc2)cc1)NCc1cccnc1,–,–,–,–,?,–
COc1ccc(NS(=O)(=O)c2csc(C(N)=O)c2)cc1OC,–,–,–,?,–,–
Cc1ccc2nc(-c3ccc(NC(=O)c4ccc(S(C)(=O)=O)cc4)cc3)sc2c1,–,·,·,·,·,·
O=C1c2ccccc2CN1c1ccccc1,–,4.1µM,38,–,–,54
Oc1cccnc1Sc1cccc(C(F)(F)F)c1,–,·,·,·,–,·
COc1cccc(-n2ccnc2SCC(=O)Nc2cc(OC)ccc2OC)c1,–,–,–,–,?,–
COC(=O)c1ccc(N2CCN(C)CC2)c(NC(=O)c2sc3ccccc3c2Cl)c1,-98,·,·,·,?,·
CC(C)(C)NC(=O)C1c2ccccc2OCC(=O)N1CCCN1CCOCC1 (centres undefined),–,·,·,·,·,·
NS(=O)(=O)c1ccc(CCNC(=O)c2cc([N+](=O)[O-])ccc2N2CCOCC2)cc1,–,–,·,–,–,·
Cc1cc(C)c(S(=O)(=O)Nc2ccc(O)c(Sc3ncn[nH]3)c2)cc1C,–,–,–,–,–,–
CCN1CCN(c2cc(C)c3cc(NC(=O)c4cccc(C(F)(F)F)c4)ccc3n2)CC1,–,·,·,·,·,·
COC(=O)c1c(NC(=O)COC(=O)C2CCC2)sc(C)c1C,–,–,·,–,?,·
SMILES,HCMV antiviral,Pf growth 96h,Cycloheximide cs,Pf growth 48h,HCV inhibitor,Shiga inhibitor
O=C(NNC(=O)c1cc2ccccc2cc1O)c1cccs1,–,–,45,·,–,109
O=C(NC(=S)N1CCCC(C(F)(F)F)C1)c1ccc(F)cc1 (centres undefined),-66,?,–,?,–,–
Cc1onc(-c2ccccc2Cl)c1C(=O)N(Cc1nc(-c2ccccc2)no1)C1CCCCC1,–,?,–,·,11µM,–
O=C(C1CC1)N1c2ccccc2Sc2ccccc21,–,–,–,12µM,–,–
CC(=O)N1CCc2cc(S(=O)(=O)N3c4ccccc4CC3C)ccc21 (centres undefined),-77,·,–,–,?,–
COc1ccc(Cl)cc1-c1cc(C(=O)Nc2ccccc2)[nH]n1,–,·,·,·,·,·
Cc1ccc(C)c(NC(=O)CSc2c(C)cnc3c2c(=O)n(C)c(=O)n3C)c1,–,·,·,·,·,·
Nc1cccc(C(=O)OCC(=O)c2ccccc2)c1,–,–,44,–,–,+
COc1ccc(NC(=O)c2cccc(N3C(=O)C4C5C=CC(C6CC56)C4C3=O)c2)cc1 (centres undefined),–,?,–,?,·,–
CC(=O)Nc1ccc(-c2cc(C(=O)O)c3ccc(C)cc3n2)cc1,–,–,–,–,–,–
CCOc1cc(/C=C/C(=O)NCCc2ccc(S(N)(=O)=O)cc2)ccc1OCC(C)C,–,0.657µM,–,?,?,–
O=C(NCc1ccccc1)C1=C[C@H](C2CCCCC2)C[C@H](OCc2ccc(CO)cc2)O1,-83.6,?,–,?,–,–
CCCc1ccc(C(C)NC(=S)NCc2ccc(F)cc2)cc1 (centres undefined),–,12µM,–,?,–,–
O=C(NCc1cccs1)C1CC(c2ccc(F)cc2)=NO1 (centres undefined),–,?,28.3,–,–,48.7
OCCC1CN(C2CCN(c3ccccc3F)CC2)CCN1Cc1ccccc1 (centres undefined),–,–,–,–,–,–
CC(=O)Nc1ccc2ccccc2c1[N+](=O)[O-],–,·,·,·,–,·
NS(=O)(=O)c1ccc(CNC(=O)c2ccccc2SCC(=O)N2CCCC2)cc1,–,–,·,–,–,·
CC1CN(C(=O)COC(=O)c2ccccc2O)CC(C)O1 (centres undefined),–,–,–,–,–,–
CCN(CC(=O)Nc1c(F)cccc1F)C(=O)c1ccc(S(=O)(=O)NCc2ccco2)cc1,–,–,·,–,–,·
COc1cc(-c2nc(Cc3c(F)cccc3Cl)no2)cc(OC)c1OC,–,?,–,12µM,?,–
CCOC(=O)c1sc(NC(=O)C(OC(C)=O)c2ccccc2)nc1C (centres undefined),–,10µM,25,–,–,39
Cc1cccc(C(=O)N(Cc2cccs2)C2CCS(=O)(=O)C2)c1 (centres undefined),–,–,–,–,–,–
O=[N+]([O-])c1nn(-c2ccc3c(c2)OCCO3)n(O)c1=NCCC1=CCCCC1,–,?,24.7,–,–,–
O=C1CCCC/C1=C\Nc1ccc(S(=O)(=O)Nc2cnc3ccccc3n2)cc1,–,–,–,–,–,–
COC(=O)c1ccc(/C=C(\C#N)C(=O)NC(C)c2ccccc2)cc1 (centres undefined),-95.4,?,–,?,11.2µM,–
CCN(c1ccc(Cl)cc1)S(=O)(=O)c1nnc(NC(=O)C2CCCCC2)s1,-63.9,·,·,·,·,·

# Assay outcomes as filed in PubChem.
